About 83,000 compounds went through this panel and 20% of them were active in at least one assay; those are over-represented in the sample as a whole.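 Single-dose data. Exposure time 48 hours. Values below 10 considered active.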 Calls of active or inactive are those of the source.
What was measured:
Test in all cases: NCI-60 one-dose screen, 48 h (100 = growth as untreated, 0 = no growth, -100 = all killed)
Details in all cases: 10 µM unless noted
[1] = test system: T-47D breast
[2] = test system: BT-549 breast
[3] = test system: MDA-MB-435 melanoma
[4] = test system: SW-620 colon
[5] = test system: MCF7 breast
[6] = test system: HCT-116 colon
[7] = test system: HCC-2998 colon
[8] = test system: KM12 colon

Measured: growth

Cc1ccc(Nc2c(C(N)=O)cnc3ccc(S(=O)(=O)Nc4cc(C)on4)cc23)cc1
inactive: [1] 92.7% | [2] 105% | [3] 103% | [4] 105% | [5] 93.9% | [6] 94% | [7] 107% | [8] 103%

COc1ccccc1-n1cnc(N)c1C(=O)c1cc(OC)c(OC)c(OC)c1
active: [3] -15%
inactive: [1] 49.8% | [2] 47.1% | [4] 23.7% | [5] 12.4% | [6] 24.5% | [7] 61.7% | [8] 16.1%

CCOC(=O)c1ccc2c(c1)[n+](=O)c(C(=O)C1CCCS1)c(C(F)(F)F)n2[O-] (stereo not given)
active: [1] -70.5% | [2] -93.4% | [3] -80.5% | [4] -82.4% | [5] -68.1% | [6] -96.2% | [7] -89% | [8] -90.4%

Clc1cc(Cl)cc(Nc2ccc3c(OCCCN4CCOCC4)cccc3n2)c1
inactive: [1] 60.4% | [2] 72.7% | [3] 57.4% | [5] 21.6% | [6] 27.5% | [7] 36.7%
active: [4] -41.9% | [8] -51.2%

O=C(NO)c1ccc(Cn2c(=O)n(-c3ccccc3)c(=O)c3ccccc32)cc1
active: [3] -64.2% | [4] 0.142% | [6] -53.1% | [8] -7.84%
inactive: [1] 14.1% | [2] 32.4% | [5] 33.2% | [7] 54.1%

Cc1ccc(N(CC(=O)Nc2ccc(S(=O)(=O)NC3CCN(C)CC3)cc2)S(=O)(=O)c2ccc(Cl)cc2)cc1
inactive: [1] 58.4% | [2] 86.6% | [4] 10.1% | [5] 39% | [6] 47.6% | [7] 30.4% | [8] 61.2%
active: [3] -44.3%

NC1=NN=C2N(N)C(=O)c3cnn(-c4ccccc4)c3N2c2nc(-c3ccccc3)cc(-c3ccccc3)c21
inactive: [1] 71.1% | [2] 108% | [3] 108% | [4] 104% | [5] 65.5% | [6] 93.7% | [7] 107% | [8] 103%

NC(N)=N/N=C/c1ccc(-c2ccc(-c3ccc(Cl)cn3)s2)cc1
active: [4] 2.46%
inactive: [1] 91.2% | [2] 98.8% | [3] 98.5% | [5] 42.8% | [6] 50.2% | [7] 98.4% | [8] 14.8%

Cc1ccc(-c2nn(Cc3cn(-c4cc(C)nc5ccccc45)nn3)c3ncnc(N)c23)cc1
inactive: [1] 19.6% | [2] 64.4% | [3] 50.2% | [4] 82.4% | [5] 34.6% | [6] 53.8% | [7] 76.4% | [8] 74.4%

CC(C)=CCC/C(C)=C/CC/C(C)=C/CC/C(C)=C/CSC[C@H](NC(=O)CCCCCN1CCN(C)CC1)C(=O)NC1CCCCC1
active: [4] -12.9% | [6] 6.51%
inactive: [1] 58.3% | [2] 102% | [3] 48.5% | [5] 17% | [7] 63.8% | [8] 81.7%

C=C1C(=O)O[C@H]2[C@H]1CC/C(Cn1cc(-c3ccc(OC)cc3)nn1)=C\CC[C@@]1(C)O[C@@H]21
inactive: [2] 50% | [8] 65.5%
active: [1] -71% | [3] -26.9% | [4] -50.2% | [5] -41.3% | [6] -83.6% | [7] 2.05%

O=C1c2ccccc2NC(c2cn(-c3ccccc3)nc2-c2cccs2)N1Cc1ccccc1 (stereo not given)
inactive: [1] 54.9% | [2] 88.5% | [3] 97.5% | [4] 97.3% | [5] 72% | [6] 65.9% | [7] 95.1% | [8] 83.7%

Fc1cccc(-c2[nH]nc3nc(Nc4cccnc4)sc23)c1
inactive: [1] 50.8% | [2] 60.6% | [4] 41.6% | [5] 29.3% | [6] 35% | [7] 70.2% | [8] 22.8%
active: [3] -8.7%

CN(C)c1ccc(C(=O)c2ccc(N(C)C)c(N)c2)cc1N
inactive: [1] 21.9% | [2] 31.9% | [4] 10.2% | [5] 15% | [6] 23.6% | [7] 86.1% | [8] 17.7%
active: [3] -32.1%

C=C(C)[C@@H]1CC[C@]2(C)CC[C@]3(C)[C@H](CC[C@@H]4[C@@]5(C)CCCNC(C)(C)[C@@H]5CC[C@]43C)[C@@H]12
inactive: [1] 76% | [2] 101% | [3] 84.6% | [5] 33.3% | [7] 66% | [8] 66.8%
active: [4] 2.47% | [6] 5.39%

Cc1cc2nc3c4cc(N)ccc4n(CCN(C)C)c3nc2cc1C
inactive: [1] 16.1% | [2] 45% | [3] 14.6% | [7] 17% | [8] 17.4%
active: [4] 7.31% | [5] -19.6% | [6] 5.51%

Cc1cc(N2CCCCC2)nc(N(CCCNc2ccnc3cc(Cl)ccc23)Cc2ccco2)n1
active: [3] -9.54% | [4] 9.49% | [6] 0.453%
inactive: [1] 26.9% | [2] 27.3% | [5] 11.7% | [7] 54.7% | [8] 28.9%

O=c1c(CNc2ccc(S(=O)(=O)Nc3ncccn3)cc2)coc2ccccc12
inactive: [1] 81.1% | [2] 93.6% | [3] 119% | [4] 98.4% | [5] 86.1% | [6] 91.3% | [7] 101% | [8] 115%

C=C(C)[C@@H]1CC[C@]2(/C=N/Nc3ccncc3)CC[C@]3(C)[C@H](CC[C@@H]4[C@@]5(C)CCCNC(C)(C)[C@@H]5CC[C@]43C)[C@@H]12
inactive: [1] 64.5% | [2] 77.2% | [3] 86.7% | [4] 41.4% | [5] 63.2% | [6] 43.8% | [7] 71.3% | [8] 82.1%

C[C@H]1[C@H]2C3=CC[C@@H]4[C@@]5(C)C/C(=C/c6ccco6)C(=O)C(C)(C)[C@@H]5CC[C@@]4(C)[C@]3(C)CC[C@@]2(C(=O)N2CCOCC2)CC[C@@H]1C
inactive: [1] 32% | [2] 75.8% | [3] 97.1% | [4] 25.3% | [5] 39.4% | [6] 26.9% | [7] 90.5% | [8] 54.2%

COC(=O)[C@]12CC[C@@H](C)[C@H](C)[C@@H]1C1=CC[C@@H]3[C@@]4(C)C[C@@H](OC(C)=O)[C@H](O)[C@@](C)(COC(C)=O)[C@@H]4[C@H](O)C[C@@]3(C)[C@]1(C)CC2
active: [1] -66.3% | [2] -85.8% | [3] -81.7% | [4] -80.9% | [5] -78.7% | [6] -69.5% | [7] -89.7% | [8] -75.4%

COc1ccc(/C=C(\C#N)c2cc3ccccc3n2C(C)=O)cc1
inactive: [1] 78.5% | [2] 82.6% | [4] 59.5% | [5] 53.7% | [6] 81.1% | [7] 81.2% | [8] 57.1%
active: [3] 9.69%

COc1ccc(NC(=O)c2ccoc2COc2ccccc2)cc1
inactive: [1] 95.1% | [2] 92% | [3] 73.6% | [4] 97.9% | [5] 88.6% | [6] 87.4% | [7] 93% | [8] 93.9%

N#Cc1c(-c2ccco2)nc2c(c(-c3ccccc3)nn2-c2ccccc2)c1-c1ccc(O)cc1
inactive: [1] 18.5% | [2] 64.7% | [3] 62.1% | [4] 48% | [5] 47.3% | [6] 36.9% | [7] 91.5% | [8] 43%

COc1cc(C(=O)/C=C/c2cc(-c3ccc4c(c3)OCO4)n[nH]2)cc(OC)c1OC
inactive: [1] 19.7% | [3] 40% | [7] 85.4%
active: [2] -11.2% | [4] -15.1% | [5] 6.06% | [6] 6.54% | [8] 1.81%

Cc1cccc(C)c1NC(=O)CSC(=S)N1CCCCC1
inactive: [1] 85.4% | [2] 105% | [3] 110% | [4] 103% | [5] 97.8% | [6] 99.7% | [7] 100% | [8] 97.8%

Cn1cc(-c2nc(-c3cn(C)c4ncccc34)cs2)c2cc(F)ccc21
inactive: [1] 48.1% | [2] 49% | [4] 26.9% | [5] 20% | [6] 18.6% | [7] 53% | [8] 22.2%
active: [3] -15.1%

CC1(C)NC2=C(C(Nc3cccnc3)N1)C(c1ccc([N+](=O)[O-])cc1)C(C(=O)c1ccc(N=[N+]=[N-])cc1)O2 (stereo not given)
inactive: [1] 102% | [2] 99.7% | [3] 105% | [4] 104% | [5] 97.5% | [6] 104% | [7] 110% | [8] 105%

COc1ccc2c3c(c4ccccc4cc13)C(=O)N(CCN(C)CCN)C2=O
active: [1] 6.79% | [3] -92.6% | [4] -66.5% | [5] -88.2% | [6] -94.8% | [7] -80.2% | [8] -68.6%
inactive: [2] 26.1%

CCN1CCN(C(=O)[C@]23CCC(C)(C)C[C@@H]2C2=CC[C@@H]4[C@@]5(C)C/C(=C/c6ccncc6)C(=O)C(C)(C)[C@@H]5CC[C@@]4(C)[C@]2(C)CC3)CC1
active: [1] -2.08% | [2] -5.92% | [3] -29.9% | [4] -54.1% | [5] -53.6% | [6] -92.4% | [7] -68.8% | [8] -39.9%
